SMILES strings stand for the structures. Counter-ions that a name gives are not always drawn. ± gives the standard deviation of the averaged measurements.

The assay concerns mESC LDLR-Dup GFP reporter (SpCas9 MH-deletion repair). As to the kind of experiment: fraction of GFP+ cells relative to DMSO control (fold change); higher = more MH-deletion repair to in-frame LDLR (or more editing). Particulars: 2 µM; 7 days post-transfection.
In the case of `C#CCC(Cc1cnc2nc(N)nc(N)c2n1)c1ccc(C(=O)N[C@@H](CCC(=O)O)C(=O)O)cc1` (stereo not given in full) [Pralatrexate], the “fraction of GFP+ cells” value was 1.43 ± 0.46.
Turning to `O=c1[nH]c(C2CCCN2)nc2c1oc1ccc(Cl)cc12` (stereo not given), the “fraction of GFP+ cells” value is 1.11 ± 0.15.
In the case of `O=C(O)CCCc1ccccc1` [Sodium Phenylbutyrate] it was 0.708 ± 0.082; in that of `O=C(O[C@@H]1Cc2c(O)cc(O)cc2O[C@@H]1c1cc(O)c(O)c(O)c1)c1cc(O)c(O)c(O)c1` [(-)-Epigallocatechin Gallate], 0.828 ± 0.097; in that of `COCCCc1sc(-c2ccccc2)nc1C(=O)Nc1ccccc1-c1nc2cc(CN3CCCC3)cnc2s1`, 1.15 ± 0.33.
In the case of `CN1CCc2c(c3ccccc3n2Cc2ccc(C(=O)NO)cc2)C1` [Tubastatin A HCl] it was 0.623 ± 0.15.
Under `CNC1CCCN(c2c(F)cc3c(=O)c(C(=O)O)cn(C4CC4)c3c2OC)C1` (stereo not given) [Balofloxacin] stands 0.978 ± 0.15; under `Nc1nc(=O)c2nc(CNc3ccc(C(=O)N[C@@H](CCC(=O)O)C(=O)O)cc3)cnc2[nH]1` [Folic acid], 1.24 ± 0.46.
Turning to `N=C1NC(=O)/C(=C/c2ccc(O)cc2)S1` [Mirin], the “fraction of GFP+ cells” value came out at 0.862 ± 0.2.
Under `COc1cc(Br)c(Nc2nc(-c3c(C)nc4ncccn34)cs2)c(Br)c1` stands 0.111 ± 0.028.
In the case of `CC(NC(=O)c1ccccc1/N=C/c1c(O)ccc2ccccc12)c1ccccc1` (stereo not given) [Sirtinol] it was 1.45 ± 0.24; in that of `CCc1ccc(/C=C2/SC(=S)NC2=O)cc1`, 0.853 ± 0.25.
Under `O=C(O)c1ccc2c(c1)nc(Nc1cccc(Cl)c1)c1ccncc12` [Silmitasertib (CX-4945)] stands 0.655 ± 0.32; under `CC(C)NC(=O)COc1cccc(-c2nc(Nc3ccc4[nH]ncc4c3)c3ccccc3n2)c1`, 1.21 ± 1.4; under `O=C(NCCN1CCOCC1)Nc1ccc(C(=O)/C=C/c2cccc(N3CCOCC3)n2)cc1`, 1.18 ± 0.16.
In the case of `Cc1nc(-c2cccnc2)sc1C(=O)Nc1ccccc1-c1cn2c(CN3CCOCC3)csc2n1`, the “fraction of GFP+ cells” value stood at 1.34 ± 0.54.
For the molecule `C[C@@H](N)c1ccc(C(=O)Nc2ccnc3[nH]ccc23)cc1`, the “fraction of GFP+ cells” value was determined as 1.54 ± 0.27.
In the case of `Nc1nc(=O)c2c([nH]1)NC[C@H](CNc1ccc(C(=O)N[C@@H](CCC(=O)O)C(=O)O)cc1)N2C=O` [Calcium Levofolinate] it was 1.1 ± 0.47; in that of `Cn1cc(C(=O)Nc2ccc3c(c2)OCCO3)c2ccccc2c1=O`, 1.33 ± 0.53.
As for `C=CCc1ccc(O)c(-c2cc(CC=C)ccc2O)c1` [Magnolol], the “fraction of GFP+ cells” value is 0.713 ± 0.084.
Under `O=S(=O)(N=Cc1c(O)ccc2ccccc12)c1cccs1` stands 1.15 ± 0.65; under `CCn1cc(-c2ccnc3[nH]c(-c4cccc(CN(C)C)c4)cc23)c(-c2ccc(NC(=O)N(C)C)cc2)n1`, 0.251 ± 0.13.
In the case of `O=[N+]([O-])c1ccc(Nc2ccccc2-c2ccccc2)c2nonc12` it was 0.854 ± 0.23; in that of `O=C(Nc1ccccc1)c1cc([N+](=O)[O-])ccc1Cl`, 1.96 ± 0.34; in that of `CC1=C(/C=C/C(C)=C/C=C/C(C)=C/C(=O)O)C(C)(C)CCC1` [Tretinoin], 0.923 ± 0.026.
In the case of `S=P(N1CC1)(N1CC1)N1CC1` [Thiotepa] it was 0.905 ± 0.27.
As to `O=C(O)c1cc(=O)[nH]c(=O)[nH]1` [Orotic acid (6-Carboxyuracil)], the “fraction of GFP+ cells” value came out at 0.847 ± 0.26.
`COc1ccc(-c2nc(-c3cc(C(F)(F)F)cc(C(F)(F)F)c3)n(Cc3ccc(C(N)=O)cc3)c2-c2ccc(OC)cc2)cc1` [Apoptozole]: the “fraction of GFP+ cells” value was found to be 1.14 ± 0.37.
In the case of `Nc1ccc(O)c(C(=O)O)c1` [Mesalamine] it was 0.933 ± 0.049; in that of `COc1c(O)cc(O)c2c(=O)cc(-c3ccccc3)oc12` [Wogonin], 0.728 ± 0.15; in that of `COc1ccc(CC(=O)Nc2nc3c(s2)CCc2ccccc2-3)cc1OC`, 1.51 ± 0.37.
In the case of `O=C(NCCS(=O)(=O)c1ccc(C(F)(F)F)cn1)c1ccc(Cl)cc1` it was 1.39 ± 0.63; in that of `Cc1cc(N2C[C@@H](C)N[C@@H](C)C2)ncc1-c1ccc(-c2nc3c(ccn3C)c(=O)[nH]2)cc1`, 0.927 ± 0.33; in that of `CC(=O)NCC(=O)N1[C@@H]2CC[C@H]1c1ccc(Nc3ncc(C(F)(F)F)c(NC4CCC4)n3)cc12`, 1.27 ± 0.73.
In the case of `Nc1nc(NC2CC2)cc(-c2cccc(Cl)c2Cl)n1` it was 0.918 ± 0.2.
For `OCc1ccc(-c2ccc(-c3ccc(CO)s3)o2)s1`, the “fraction of GFP+ cells” value was found to be 0.657 ± 0.23.
With `C[C@H](NC(=O)CCc1nc2ccccc2c(=O)[nH]1)c1ccccc1`, the “fraction of GFP+ cells” value is 0.781 ± 0.051.
In the case of `CCn1cc(C(=O)O)c(=O)c2cc(F)c(N3CCN(C)CC3)cc21` [Pefloxacin Mesylate Dihydrate] it was 1.13 ± 0.09; in that of `CCc1nc(N)nc(N)c1-c1ccc(Cl)cc1` [Pyrimethamine], 1.5 ± 1.2; in that of `NC(=O)c1nc(F)cnc1O` [Favipiravir (T-705)], 0.826 ± 0.25.
